Laboratory results reported in PubChem BioAssay (NCI).
Compounds without any hit were thinned out: in the full panel of roughly 83,000, 20% have a hit.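 The endpoint reported here, percent growth, reads 100 for growth as untreated, 0 for no net growth and -100 for all cells dead.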 Unmarked numbers belong to inactive results. Active and inactive are the calls of the source. The calls were made as follows: active = growth percent below 10; inactive = the rest.

Assays:
Assay in all cases: NCI-60 one-dose screen, 48 h (100 = growth as untreated, 0 = no growth, -100 = all killed)
Details in all cases: 10 µM unless noted
NCI-H23 lung = tested on: NCI-H23 lung
NCI-H226 lung = tested on: NCI-H226 lung
NCI-H322M lung = tested on: NCI-H322M lung
HOP-62 NSCLC = tested on: HOP-62 NSCLC
NCI-H460 lung = tested on: NCI-H460 lung
HOP-92 NSCLC = tested on: HOP-92 NSCLC
NCI-H522 lung = tested on: NCI-H522 lung
A549/ATCC NSCLC = tested on: A549/ATCC NSCLC
786-0 renal = tested on: 786-0 renal
COLO 205 colon = tested on: COLO 205 colon
DU-145 prostate = tested on: DU-145 prostate
K-562 leukemia = tested on: K-562 leukemia
MALME-3M melanoma = tested on: MALME-3M melanoma
MDA-MB-231 breast = tested on: MDA-MB-231 breast
SF-268 CNS = tested on: SF-268 CNS
SF-295 CNS = tested on: SF-295 CNS
SF-539 CNS = tested on: SF-539 CNS
UACC-257 melanoma = tested on: UACC-257 melanoma
M14 melanoma = tested on: M14 melanoma
RXF 393 renal = tested on: RXF 393 renal

Compound | growth (NCI-H23 lung) | growth (NCI-H226 lung) | growth (NCI-H322M lung) | growth (HOP-62 NSCLC) | growth (NCI-H460 lung) | growth (HOP-92 NSCLC) | growth (NCI-H522 lung) | growth (A549/ATCC NSCLC) | growth (786-0 renal) | growth (COLO 205 colon) | growth (DU-145 prostate) | growth (K-562 leukemia) | growth (MALME-3M melanoma) | growth (MDA-MB-231 breast) | growth (SF-268 CNS) | growth (SF-295 CNS) | growth (SF-539 CNS) | growth (UACC-257 melanoma) | growth (M14 melanoma) | growth (RXF 393 renal)
COc1ccc(/C=C2\CS(=O)(=O)C/C(=C\c3ccc(OC)cc3)C2=O)cc1 | -49.3% (active) | -43.9% (active) | 30.9% | -67.7% (active) | -52.6% (active) | -41.3% (active) | -73.6% (active) | -56.5% (active) | -100% (active) | -70.6% (active) | -44.2% (active) | -15.4% (active) | -23% (active) | 8.06% (active) | -24.7% (active) | -14.4% (active) | -54.6% (active) | -80.5% (active) | -78.1% (active) | –
COc1ccc(C[C@H](N)C(=O)N[C@@H]2[C@@H](CO)OC(n3cnc4c(N(C)C)ncnc43)[C@@H]2O)cc1 (some centres undefined) | -39.4% (active) | -65.2% (active) | -65.2% (active) | -57.8% (active) | -67% (active) | -67.1% (active) | -68.7% (active) | -57.9% (active) | -87.6% (active) | -63.2% (active) | -7.63% (active) | -11.4% (active) | -78.1% (active) | -10.1% (active) | -42.5% (active) | -43% (active) | -42.9% (active) | -64.7% (active) | -85.5% (active) | -86.6% (active)
C/C(=N\N=C1/SCC(=O)N1c1ccccc1)c1ccco1 | 99.4% | 124% | 89.8% | 137% | 123% | 63.3% | 75.4% | 114% | 52% | 130% | 119% | 96.4% | 82.1% | 93.2% | 91.6% | 98.3% | 118% | 118% | 176% | 112%
O=C(C[n+]1ccccc1Cl)c1ccc2c(c1)CCCC2 | 92% | 112% | 106% | 90.6% | 107% | 95.1% | 87.4% | 85.6% | 75.5% | 56.3% | 97.1% | 82.9% | 81.8% | 99.7% | 99.5% | 99.4% | 97.6% | 101% | 86.2% | 95.8%
COc1ccccc1N1CCN(CC(O)COc2c(Br)c(Br)c(Br)c3c2OC(C)(C)C3)CC1 (centres undefined) | 48.8% | 45% | 59.9% | 66.1% | 15.1% | -28.9% (active) | 55.1% | 45.5% | 6.05% (active) | 58.6% | 97.2% | 11% | 67.2% | 44.9% | 131% | 29.8% | 94.1% | 96.9% | 29.9% | 40.2%
COc1ccc(Cn2cc(COc3ccc4c5ccnc(C)c5n(CCCc5ccccc5)c4c3)nn2)cc1 | 85.6% | 99.4% | 79.5% | 90.7% | 62.6% | 83.3% | 64.4% | 75.3% | 80.4% | 69.2% | 84.3% | 63.2% | 81.6% | 65.6% | 76.6% | 92.3% | 58.7% | 90.2% | 83.1% | 58.8%
CS(=O)(=O)Nc1cccc(-c2ccc3ncnc(Nc4cncc(Cl)c4)c3c2)c1 | 47.1% | 52.5% | 19.9% | 40.5% | 44.9% | 11.2% | 28.1% | 30.5% | 10.1% | 5.27% (active) | 38.6% | 16.9% | 40.3% | 1.39% (active) | 42.4% | -17.7% (active) | 2.94% (active) | 49.7% | 16.8% | 19.8%
O=C1c2ccccc2OC=C(c2ccccc2)N1CCCCNc1ccc(F)cc1 | 90.1% | 87.5% | 90.3% | 85.1% | 97.9% | 21.8% | 69.5% | 68.9% | 68.2% | 67.6% | 98.9% | 68.1% | 82.3% | 74.9% | 78.3% | 86% | 100% | 83.6% | 76.7% | 97.9%
